Reference: PubChem BioAssay
Inconclusive results are not listed. Active and inactive are the calls of the source.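 The calls were made as follows, unless noted: active = inhibition over a set limit, the all-compound mean plus 3 SD, in both replicate runs; inconclusive = over that limit in just one replicate run; inactive = at or under that limit in both runs.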

Experiments:
[1] = reduced viability of SK-BR-3 breast cancer cells – cell-based, 24 h, human, pilot screen (AID 572;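 active = viability at or below 10% of carrier control in both of two separate runs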;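 also: compound exposure lasted between 18 and 24 h rather than exactly 24 h; 100% = carrier-treated control wells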); conditions: SK-BR-3 viability, CellTiter-Glo luminescence, at 10 µM, stronger effect = lower value
[2] = HUVEC growth inhibition – cell-based, human, primary screen (AID 575;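 active = viability at or below 30% in both replicate assays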;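 also: 100% = median of untreated cell wells with 0.1% DMSO on each plate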); conditions: HUVEC proliferation, CellTiter-Glo luminescence, 72 h; at 10 µM; stronger effect = lower value
[3] = H69AR cell proliferation blockers – human, duplicate replicates, primary screen (AID 580;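 active = viability at or under a set limit in both replicates, limit being median viability minus 3 SD, cut at about 48% in these data, passing the limit was not always enough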;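 also: 100% = mean luminescence of untreated wells and 0% = no signal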); conditions: H69AR lung tumor cells viability, ATP luminescence, 72 h; at 10 µM; stronger effect = lower value
[4] = MRP1 drug-resistance reversers in H69AR cells – cell-based, doxorubicin co-treatment, pilot screen (AID 601;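 active = viability loss from added drug above about 55%, and viability with drug at most 40%, in both replicates, limit read from the data, passing the limit was not always enough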); conditions: CellTiter-Glo, 72 h, at 10 µM; for differential viability (reversal): stronger effect = higher value
[5] = yeast transport mutant growth inhibition pilot in 384-well plates, post-Golgi transport modulator project (AID 636; in the data active = inhibition above about 31%); conditions: absorbance 615 nm, about 18 h, stronger effect = higher value
[6] = growth suppression of yeast trafficking mutant, preliminary HTS, modulators of trafficking downstream of Golgi apparatus project, 1536-format plate, OD 615 nm (AID 637; in the data active = inhibition above about 30%); conditions: yeast transport mutant growth, absorbance 615 nm, 18 h; stronger effect = higher value
[7] = S. cerevisiae growth inhibition in permissive medium (OD615), pilot counter-assay for S. cerevisiae lifespan shortening project, permissive growth control (AID 705;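 active = growth inhibition above 25% in both replicates, a cutoff set 3 SD above the mean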); conditions: OD615, 24 h, at 10 µM, stronger effect = higher value
[8] = S. cerevisiae growth inhibition in restrictive medium, OD615, pilot screen, restrictive growth control, yeast lifespan reduction project (AID 706;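 active = growth inhibition above a set limit, 3 SD over mean compound inhibition, in both replicates, cut at about 43% in these data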;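 also: modified DeaD lifespan yeast strain shifted to restrictive glucose medium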); conditions: OD615, 48 h, at 10 µM, stronger effect = higher value
[9] = doxorubicin toxicity protection in MRP-1 cells – H69AR cells, CellTiter-Glo, duplicate, MRP-1 activator project, pilot screen (AID 807;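 active = viability increase at or above a cutoff of the median across tested compounds plus 3 SD, cut at about 8.5% in these data, passing the limit was not always enough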;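 also: compound pretreatment 18-22 h then 72 h combined with doxorubicin; 0% = doxorubicin alone and 100% = vehicle without doxorubicin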); conditions: H69AR viability with doxorubicin, CellTiter-Glo luminescence; at 10 µM; stronger effect = higher value
[10] = viability of HCT116 without oncogenic beta-catenin – human colon tumor cells, pilot screen (AID 823;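 active = cell viability at or below a set limit in both duplicate runs, the limit being the all-compound median minus 4 SD, cut at about 23% in these data, passing the limit was not always enough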;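 also: 0% = wells killed by 20 µM Hyamine and 100% = untreated DMSO cell wells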); conditions: HCT116 beta-catenin knockout viability, CellTiter-Glo, 60 h; at 10 µM; stronger effect = lower value
[11] = viability of PTEN-null HCT116 cells – cell-based, HCT116 clonal line, CellTiter-Glo, pilot screen (AID 824;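 active = viability at or below 27.92% in each of two runs, the all-compound median minus 4 SD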;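 also: 0% = 20 µM Hyamine control and 100% = vehicle cell control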); conditions: HCT116 PTEN-deleted viability, 60 h, at 10 µM, stronger effect = lower value
[12] = RAM pathway blockade in budding yeast – dse1pr::URA3 reporter, 5-FOA selection, pilot screen (AID 869);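 also: 0% = DMSO wells with no growth and 100% = 10 µM 1-NA-PP1 with full growth; RAM network block rescues cells from 5-FOA so hits raise OD615 growth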; conditions: S. cerevisiae dse1pr::URA3 5-FOA growth, OD615, 2 d; at 10 µM; stronger effect = higher value; strain carries analog-sensitive mutant Cbk1 kinase
[13] = RAM signaling pathway blockade in yeast – S. cerevisiae, Pdr1DBD-CYC8 efflux-inhibited sensitized strain, primary screen (AID 1298;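 active = RAM network inhibition above 8.4% in each of two replicates, 3 SD over the compound average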;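 also: 0% = DMSO untreated cells without growth and 100% = 10 µM 1-NA-PP1 full growth; higher means more yeast growth rescued from 5-FOA killing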); conditions: S. cerevisiae cbk1-as DSE1-URA3 strain, 5-FOA growth OD615, 2 d; at 50 µM; stronger effect = higher value
[14] = H69AR cells + 2 uM doxorubicin, measured here: viability with 2 uM doxorubicin, stronger effect = lower value
[15] = H69AR cells, compound alone cytotoxicity

| SMILES | viability [1] | viability [2] | viability [3] | differential viability (reversal) ([4]; H69AR cells + 2 uM doxorubicin) | viability [4, 14] | viability [4, 15] | inhibition [5] | inhibition [6] | growth inhibition [7] | growth inhibition [8] | viability increase [9] | viability [10] | viability [11] | inhibition [12] | RAM network inhibition [13] |
| --- | --- | --- | --- | --- | --- | --- | --- | --- | --- | --- | --- | --- | --- | --- | --- |
| O=C(CSc1nnnn1-c1ccccc1)Nc1ccc(Cl)cc1 | 100% (inactive) | 99.1% (inactive) | 89.7% (inactive) | 6.46% (inactive) | 83.2% | 89.7% | 2.13% (inactive) | 6% (inactive) | -4.88% (inactive) | 4.24% (inactive) | -3.86% (inactive) | 74% (inactive) | 76.8% (inactive) | 3.12% (inactive) | 2.55% (inactive) |
| Cc1nonc1NC(=O)c1ccccc1Br | 101% (inactive) | 95.8% (inactive) | 91.8% (inactive) | 4.93% (inactive) | 86.8% | 91.8% | -3.6% (inactive) | -1.64% (inactive) | -16.1% (inactive) | -8.82% (inactive) | 0.21% (inactive) | 93.7% (inactive) | 101% (inactive) | 2.3% (inactive) | -0.15% (inactive) |
| CSC1=N/C(=C\C=C\c2cccs2)C(=O)S1 | 95% (inactive) | 79.5% (inactive) |  | -15.6% (inactive) | 67% | 51.4% | -1.15% (inactive) | -6.17% (inactive) | -8% (inactive) | 0.455% (inactive) | -3.44% (inactive) | 95% (inactive) | 99.1% (inactive) | 1.66% (inactive) | 6.92% (inactive) |
| OC(CNCCc1ccccc1)c1ccccc1 (centres undefined) | 101% (inactive) | 101% (inactive) | 91.2% (inactive) | 9.8% (inactive) | 81.4% | 91.2% | -5.07% (inactive) | 2.36% (inactive) | -6.34% (inactive) | -6.08% (inactive) | -0.36% (inactive) | 95.4% (inactive) | 94.1% (inactive) | 0.865% (inactive) | 0.66% (inactive) |
| FC(F)(F)COc1nc(N2CCCCC2)nc(N2CCNCC2)n1 | 82% (inactive) | 98.8% (inactive) | 92.3% (inactive) | 15% (inactive) | 77.4% | 92.3% | -4.86% (inactive) | -4% (inactive) | 4.64% (inactive) | -3.79% (inactive) | -3.4% (inactive) | 85.5% (inactive) | 84.5% (inactive) | 0.78% (inactive) | -2.05% (inactive) |
| Cc1ccc(-c2cc(C(F)F)n3ncc(C(=O)N4CCN(c5ccccn5)CC4)c3n2)cc1 | 99.5% (inactive) | 49.2% (inactive) |  | 3.75% (inactive) | 52.2% | 56% | -6.4% (inactive) | 6.5% (inactive) | -6.85% (inactive) | 4.28% (inactive) | -5.43% (inactive) | 54.3% (inactive) | 55.4% (inactive) | -1.01% (inactive) | 6.29% (inactive) |
| COC(=O)c1cc(=O)n(Cc2ccc3c(c2)OCO3)c(=Nc2ccccc2)s1 | 90% (inactive) |  |  | -4.97% (inactive) | 43.1% | 38.1% | -5.2% (inactive) | 4.43% (inactive) | 4.22% (inactive) | -1% (inactive) | -5.95% (inactive) | 71.1% (inactive) | 73.3% (inactive) | 3.41% (inactive) | 5.96% (inactive) |
| CCc1ccc(C(=O)NC2CCCCC2)s1 | 68% (inactive) | 94.7% (inactive) | 109% (inactive) | 17.8% (inactive) | 90.7% | 109% | -3.01% (inactive) | 0.81% (inactive) | -14.4% (inactive) | 3.24% (inactive) | -0.13% (inactive) | 91.8% (inactive) |  | -0.215% (inactive) | 4.77% (inactive) |
| O=C(Nc1nc2c(s1)CCCC2)C1COc2ccccc2O1 (centres undefined) | 103% (inactive) | 63.1% (inactive) | 88.3% (inactive) | -10.7% (inactive) | 99% | 88.3% | -4.27% (inactive) | -5.25% (inactive) | -5.28% (inactive) | -7.76% (inactive) | 0.74% (inactive) | 90.3% (inactive) | 87% (inactive) | 0.75% (inactive) | 0.16% (inactive) |
| CCCn1c(=O)c(C(=O)NCc2ccccn2)c(O)c2ccccc21 | 78% (inactive) | 101% (inactive) |  | -12% (inactive) | 69.6% | 57.5% | 2.27% (inactive) | 13.6% (inactive) | 4.69% (inactive) | 12.5% (inactive) | 1.19% (inactive) | 87.4% (inactive) | 104% (inactive) | -1.17% (inactive) | -1.94% (inactive) |
| Clc1cccc(-c2nnc(-c3ccccc3)o2)c1 | 57% (inactive) | 78.7% (inactive) | 76.7% (inactive) | -4.06% (inactive) | 80.7% | 76.7% | -8.92% (inactive) | 0.82% (inactive) | 8.84% (inactive) | 3.85% (inactive) | -6.09% (inactive) | 4.61% (active) | 21.4% (active) | 1.33% (inactive) | 0.25% (inactive) |
